In the library only some 3.6% were active in any assay of this set; here they are far more common.
FBA Mtb inh: Mtb FBA enzyme inhibitors, primary screen, biochemical, fluorescence, strain H37Rv | inhibition, % at 1 µM | purified M. tuberculosis FBA, fluorescence read-out | 2.3% of 360,000 active;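 also: 0% = vehicle and 100% = reference inhibitor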
Target sequence (P9WQA3 whole entry, looked up): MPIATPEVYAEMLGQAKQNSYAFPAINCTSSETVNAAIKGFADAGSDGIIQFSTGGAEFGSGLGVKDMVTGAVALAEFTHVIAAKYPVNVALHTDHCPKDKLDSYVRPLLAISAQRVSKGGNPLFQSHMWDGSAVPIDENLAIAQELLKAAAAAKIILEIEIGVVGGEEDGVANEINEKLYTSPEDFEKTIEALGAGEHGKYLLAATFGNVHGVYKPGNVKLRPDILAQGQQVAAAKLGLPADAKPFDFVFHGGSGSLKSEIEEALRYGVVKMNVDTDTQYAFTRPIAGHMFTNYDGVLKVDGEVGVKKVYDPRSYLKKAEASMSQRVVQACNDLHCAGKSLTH
Mtb hypoxia rep: PubChem AID 1159583. M. tuberculosis hypoxia-regulated fluorescent reporter, fluorescence. fluorescence inhibition, % (no concentration beside the values). 0.1% of 300,000 active; in the data active = fluorescence inhibition mostly above about 23%, no sharp cut-off; inactive = mostly below about 17%
Mtb bLac sens: beta-lactam sensitization of Mtb H37Rv, H37Rv; 0.27% of 330,000 active; M. tuberculosis H37Rv growth with meropenem, percent inhibition; inhibition, % at 25 µM; call rule not given here;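 also: growth measured after seven days incubation then overnight dye step; 0% = bacteria only wells and 100% = bacteria with antibiotic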
GDH-TPI counter-1: GDH-TPI coupling enzyme inhibitors, primary screen, artefact control for M. tuberculosis FBA inhibitor project, biochemical, absorbance, full deck. GDH-TPI coupled enzyme counterscreen, NADH absorbance. inhibition, % at 4.8 µM. 1.2% of 360,000 active; in the data active = inhibition above about 30%;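 also: 0% = DMSO wells and 100% = wells lacking the enzyme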
DUSP3 inh: VHR1 phosphatase inhibitors, primary screen, biochemical, absorbance, uHTS; recombinant VHR phosphatase, pNPP absorbance; inhibition, % at 13.3 µM; 0.52% of 290,000 active; AID 1654, 2009; in the data active = inhibition above about 50%
Target sequence (P51452 whole entry, looked up): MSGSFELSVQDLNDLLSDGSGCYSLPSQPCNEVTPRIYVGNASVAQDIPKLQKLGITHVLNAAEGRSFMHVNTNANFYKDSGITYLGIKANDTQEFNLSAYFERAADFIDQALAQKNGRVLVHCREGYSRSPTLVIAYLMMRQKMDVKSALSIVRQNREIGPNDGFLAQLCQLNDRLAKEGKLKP
Mtb FBA confirm: M. tuberculosis aldolase blockers, biochemical, fluorescence, strain H37Rv, confirmation; shares compounds with FBA Mtb inh; purified M. tuberculosis FBA, fluorescence read-out; AID 651616, 2012; inhibition, % at 1 µM; 78% of 5,600 active;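 also: 0% = vehicle wells and 100% = reference inhibitor wells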
GDH-TPI counter-2: GDH-TPI coupling enzyme inhibitors, artefact control for M. tuberculosis FBA inhibitor project, biochemical, fluorescence, high throughput; shares compounds with FBA Mtb inh; GDH-TPI coupled enzyme counterscreen; inhibition, % at 1 µM; 81% of 5,600 active; in the data active = inhibition above about 10%
GDH-TPI DR: GDH-TPI coupling enzyme inhibitors, dose response, artefact control for M. tuberculosis FBA inhibitor project, biochemical, fluorescence, IC50. shares compounds with FBA Mtb inh. GDH-TPI coupled enzyme assay, artifact counterscreen. IC50, µM. 79% of 170 active. AID 652145, 2013; call rule not given here
* hit, by the source's call; . = no result given; + = active, no number. Rule as the data show it, unless noted: active = inhibition above about 27%; inactive = the rest.

SMILES | FBA Mtb inh | Mtb hypoxia rep | Mtb bLac sens | GDH-TPI counter-1 | DUSP3 inh | Mtb FBA confirm | GDH-TPI counter-2 | others
COc1ccc(CCn2c(=N)c(C(=O)NC3CCCC3)cc3c(=O)n4ccccc4nc32)cc1 | -5 | 3 | 10 | -2 | -2 | . | .
O=C1CCC=CCC(CC(=O)N(CCO)Cc2ccccc2)C(=O)NC(Cc2ccccc2)CO1 (stereo not given) | . | 9 | . | . | . | . | .
Cc1cc(C(F)(F)F)c2c(N)c(C(=O)NC3CC3)sc2n1 | 4 | -1 | -14 | 14 | 10 | . | .
CCCCCCn1c(=O)c(C(=O)NN=Cc2cccc(F)c2)c(O)c2ccccc21 | . | -6 | . | . | . | . | .
O=C1NC(Cc2ccccc2)C(=O)N2C1C[C@]1(Br)c3ccccc3N(S(=O)(=O)c3ccc(F)cc3)C21 (stereo not given in full) | . | -7 | . | . | . | . | .
COc1ccc(/C=C(\NC(=O)c2ccccc2)C(=O)NN=Cc2sccc2C)cc1 | . | 16 | . | . | . | . | .
CC=CC=CC(=O)Nc1cccc(C2=NOC3(C2)CC(C(N)=O)N(C(=O)COc2ccc(Cl)cc2)C3)c1 (stereo not given) | . | 6 | . | . | . | . | .
CCCn1nc2cc(C(=O)NCc3ccc(OC)cc3)ccc2c1OCC | 48* | 1 | -2 | 3 | 15 | 60* | 32*
CCOC(=O)c1[nH]c2ccc(OC)cc2c1NC(=O)CCN1CCSCC1 | 71* | -3 | -10 | 5 | -14 | 51* | 43*
CSc1ccccc1NC(=O)c1cnc2scc(C)n2c1=O | -1 | 13 | -2 | 28 | 9 | . | .
O=C1CC2c3c(cccc3CN1Cc1ccc(Cl)cc1)CC(O)C2O (stereo not given) | . | 21 | . | . | . | . | .
COc1ccc(/C=N/Nc2cc(C)nc(-n3nc(C)cc3C)n2)cc1 | 4 | . | 96 | 17 | -8 | . | .
CCOC(=O)c1cc2c(s1)-c1ccccc1CC2 | 49* | . | 7 | 19 | -1 | 7 | 0
CCc1cc(=O)oc2cc(C)cc(OCC(=O)N[C@@H](CSCc3ccccc3)C(=O)O)c12 | 37* | . | -6 | -2 | 16 | + | 162*
COc1ccc2c(CN3CCCC3)cc(=O)oc2c1 | 36* | . | . | . | . | 10 | -1 | GDH-TPI DR=5.1*
Cc1cc(C)n2cc(CSc3nncn3C)nc2n1 | 49* | 2 | -4 | 6 | 13 | 2 | -4
COCCCn1cnc2oc3nc4ccccc4nc3c2c1=O | 100* | 9 | -15 | 9 | 9 | 86* | 64*
CC1OC(OC2C(OC3C[C@]4(C)C(CC(O)C5C([C@]6(C)CCC(C(C)(C)O)O6)CC[C@]54C)[C@@]4(C)CCC(O)C(C)(C)C34)OC(CO)C(O)C2O)C(O)C(O)C1O (stereo not given in full) | . | 4 | . | . | . | . | .
COc1ccc2[nH]c3c(=O)n(Cc4ccncc4)cnc3c2c1 | 101* | 5 | -2 | 0 | 21 | 20 | 5 | GDH-TPI DR=1.9*
CCCCN1C(=S)NCC1c1ccccc1 (stereo not given) | . | 2 | . | . | . | . | .
CCN1C(=O)C2C(c3ccc(-c4ccc(OC)cc4)cc3)N[C@@](CC(C)C)(C(=O)OC)C2C1=O (stereo not given in full) | . | 14 | . | . | . | . | .
O=C1c2ccccc2NC(c2cccc(F)c2)N1Cc1ccco1 (stereo not given) | 60* | -1 | 1 | 9 | 6 | 74* | 59*
CC(C)(C)OC(=O)N1CCC[C@H]1C(=O)NN=Cc1ccc2ncccc2c1 | . | 18 | . | . | . | . | .
CCOC(=O)c1cc2c(=O)n3ccccc3nc2n(C(C)C)c1=NC(=O)c1c(-c2c(F)cccc2Cl)noc1C | 26 | -5 | 5 | 3 | -2 | . | .
CC(Oc1ccc(C(C)(C)C)cc1)c1ccnc2nc(N=CN(C)C)nn12 (stereo not given) | . | 8 | . | . | . | . | .
SMILES | FBA Mtb inh | Mtb hypoxia rep | Mtb bLac sens | GDH-TPI counter-1 | DUSP3 inh | Mtb FBA confirm | GDH-TPI counter-2 | others
O=c1oc2cc(OCc3nn[nH]n3)ccc2c2c1CCCC2 | 89* | 3 | -7 | -4 | 10 | -1 | -2
COc1ccccc1C(=O)NN=C(C)CC(=O)Nc1ccc(Nc2ccccc2)cc1 | . | 10 | . | . | . | . | .
CN(N=Cc1ccc(O)cc1O)c1nc(-c2ccccc2)cc(-c2ccccc2)n1 | . | -5 | . | . | . | . | .
O=C(CC1CC=CCCC(Cc2ccc(F)cc2)C(=O)OCC(c2ccccc2)NC1=O)NCCO (stereo not given) | . | 8 | . | . | . | . | .
Cc1nc2ccccn2c1C(=O)NN=Cc1ccc([N+](=O)[O-])o1 | . | -5 | . | . | . | . | .
Cc1ccc(C(=O)NC(=CCl)P(=O)(c2ccccc2)c2ccccc2)cc1 | . | 10 | . | . | . | . | .
CCCCn1c(N)c(C(=O)OCCOC)c2nc3ccccc3nc21 | 55* | 3 | -2 | 3 | -5 | 31* | 17*
Cc1ccc2nc(-c3ccc(NC(=O)CSc4nc(N)cc(=O)[nH]4)cc3)sc2c1 | 37* | 11 | -5 | 24 | 23 | 73* | 42*
CC(C(=O)NC(C)(C)C)N1C(=O)c2cccc3cccc(c23)C1=O (stereo not given) | 27* | 3 | -1 | 9 | 15 | 3 | 5
C=C1c2cc(OC)ccc2NC(=O)N1CC | 34* | . | -7 | 13 | -1 | 3 | 2
CN(C)CCN1C(=O)C(=O)C(=C(O)c2ccc(OCc3ccccc3)cc2)C1c1ccncc1 (stereo not given) | . | 9 | . | . | . | . | .
COc1cccc(NC(=O)c2sc3nc(N4CCOCC4)c4c(c3c2N)CCCC4)c1 | 29* | 8 | 7 | 14 | 2 | 48* | 45*
COc1ccc(C2CC(=O)C=C(c3cccc4c3sc3ccccc34)C2)cc1OC (stereo not given) | . | 1 | . | . | . | . | .
O=C(CCN1C(=O)c2cccc3cccc(c23)C1=O)NCc1cccnc1 | 35* | 4 | -6 | 20 | 16 | 2 | -4
COc1cc(C)cc2oc(=O)c(CC(=O)N3CCN(C(=O)C4COc5ccccc5O4)CC3)c(C)c12 (stereo not given) | 104* | 13 | 37 | 2 | 34 | 64* | 54*
COc1ccc(-n2c(C)nnc2SCC(=O)NC2CC2)cc1 | 92* | . | 10 | -3 | 31 | 42* | 34*
CNc1cnc(-c2ccsc2)cn1 | 88* | . | . | 9 | . | 134* | 110*
CCn1nc(NC(C)=O)c2cc3cccc(C)c3nc21 | -2 | 16 | 5 | -1 | 26 | . | .
CC(C)(C)OC(=O)NCCCCC(NC(=O)c1[nH]cnc1C(=O)NC(Cc1ccccc1)C(=O)OC(C)(C)C)C(=O)OC(C)(C)C (stereo not given) | . | 10 | . | . | . | . | .
Cc1cc(C)nc(-n2ncc3c2CC(c2cccc(Cl)c2)CC3=O)n1 (stereo not given) | 29* | 1 | 0 | 16 | 18 | 75* | 56*
COc1ccc(C=NNC(=O)CN2CCN(Cc3ccccc3)CC2)cc1Br | . | 5 | . | . | . | . | .
CCOC(=O)CC(C(C)=NO)c1ccccc1 (stereo not given) | . | 1 | . | . | . | . | .

High-throughput results: PubChem BioAssay, several laboratories
